Data on 40 molecules can be found in PubChem BioAssay (NCATS).

Molecules are shown by their SMILES. Results filed as inconclusive are left out. Calls of active or inactive are those of the source. The call rests on the fitted dose curve; in most records, active means well fitted inhibition curve with a large enough effect; inconclusive means small, poorly fitted or top-dose-only effect; inactive means no such curve, though single readings can be large or run the other way.
On the % scale 0 is the no-effect control and ±100 the full control effect; potency means the concentration at half of the fitted maximal effect.

The target of this experiment is N-terminal Xaa-Pro-Lys N-methyltransferase 1 (Homo sapiens) (UniProt Q9BV86). Briefly: qHTS Assay for Inhibitors of N-terminal methyltransferase 1 (NTMT1): LOPAC validation of the NTMT1 SAHH-coupled ThioGlo3 Assay (AID 1347143).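 Further: SAH from peptide methylation measured as thiol fluorescence via SAHH coupling and ThioGlo3; nearly all actives have a fitted effect of over 70% in size.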 The following applies: recombinant NTMT1, SAHH-coupled ThioGlo3 fluorescence; series mostly up to 114 µM; activity change, negative = inhibition: at the top concentration. From the text: Assay Submitter (PI): Rong Huang Ph.D, Purdue University, West Lafayette, IN 47907 The N-terminal methytransferase 1 is the first methyltransferase that methylates protein alpha-N-amines and plays an important role in regulating cell mitosis, chromatin interactions and DNA repair. It is observed to be over-expressed in various cancer patient tissues like malignant melanoma and colorectal cancer tissues. Knockdown of NTMT1 in cancer cells causes cell mitotic defects and enhances sensitivity to DNA damaging chemotherapeutics. […] These critical cellular processes in which NTMT1 is implicated, coupled with emerging links to cellular dysfunction, strengthen the inference that NTMT1 is a compelling novel anticancer target. Progress have been made in understanding the molecular properties of NTMT1 and the biological consequences of protein alpha-N-terminal methylation, but there are no specific small molecule probes available for NTMT1 to fully characterize its MTase activity. To address this unmet need, a panel of assay is created and established to enable quantitative high-throughput screening (qHTS) for novel, potent, and selective small molecule NTMT1 inhibitors. Two orthogonal qHTS that use different reagents (ThioGlo vs. MTaseGlo) are developed for primary robotic screening against the NCATS chemical library of more than 400,000 small molecules. Identified inhibitors are reacquired, validated, and further characterized. […] A pilot screen against the LOPAC library of 1280 compounds is carried out to assess performance of the optimized qHTS in 1536-well plate format. Early Translation Branch (ETB) National Center for Advancing Translational Sciences (NCATS) National Institute of Health (NIH)
N-terminal Xaa-Pro-Lys N-methyltransferase 1 (Homo sapiens), sequence (Q9BV86 whole entry, looked up): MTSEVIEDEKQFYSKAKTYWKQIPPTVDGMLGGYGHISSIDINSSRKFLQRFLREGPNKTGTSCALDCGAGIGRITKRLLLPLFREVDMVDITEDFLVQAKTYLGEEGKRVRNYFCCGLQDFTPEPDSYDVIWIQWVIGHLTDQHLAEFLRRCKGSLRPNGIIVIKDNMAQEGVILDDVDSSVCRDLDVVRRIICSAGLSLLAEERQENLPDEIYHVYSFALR
Materials: NTMT1 enzyme, substrate SPKRIA, control peptide RCC1-6 is provided by the Huang laboratory. ThioGlo3 Assay: In brief, 125nM NTMT1 enzyme was dispensed into a 1536-well assay plate with Aurora Discovery BioRAPTR Flying Reagent Dispenser (FRD, Beckton-Dickenson). Compounds (at various concentration) or 1uM RCC1-6 (SPKRIA) control were transferred to the assay plate using the Kalypsys 1536-pintool apparatus. After 1 min of room temperature incubation, 1uL of substrate (100uM SAM, 10uM SAHH, 15uM ThioGlo3) was added to the wells bringing the final assay volume to 4uL. Initial (background) fluorescence readout (EX: 340nm, EM: 450nm) was then detected using the PerkinElmer ViewLux microplate imager and a final fluorescence readout was taken after 30 min of room temperature incubation. The data was normalized to the background fluorescence.
Turning to `CCn1cc(C(=O)O)c(=O)c2cc(F)c(N3CCNC(C)C3)c(F)c21` (stereo not given), the Potency was 56.2 µM (active).

Regarding `CCCC(CCC)C(=O)O`, the “activity change, negative = inhibition” value is -5.27% (inactive).

Take `NCCc1ccc(O)c(O)c1`: the Potency is 44.7 µM (active).

For the molecule `Cc1cc2c(C(C)C)c(O)c(O)c(C=O)c2c(O)c1-c1c(C)cc2c(C(C)C)c(O)c(O)c(C=O)c2c1O`, the Potency was 56.2 µM (active).

With `CCc1cncnc1N1CCN(Cc2nc3ccc(C(F)(F)F)cc3[nH]2)CC1`, the “activity change, negative = inhibition” value was -13.9% (inactive).

In the case of `CNC[C@H](O)c1cccc(O)c1`, the “activity change, negative = inhibition” value is -21.6% (inactive).

On to `CC(C)C[C@H](NC(=O)[C@@H](O)[C@H](N)Cc1ccccc1)C(=O)O`, for which the “activity change, negative = inhibition” value was -11.3% (inactive).

With `Cc1cccc(-c2[nH]c(C(C)(C)C)nc2-c2ccc3nccnc3c2)n1`, the “activity change, negative = inhibition” value is -22.4% (inactive).

With `NC(=O)c1cnccn1`, the “activity change, negative = inhibition” value was -3.3% (inactive).

For `Cc1ccccc1C(OCCN(C)C)c1ccccc1` (stereo not given), the “activity change, negative = inhibition” value is -20.1% (inactive).

Turning to `O=C(Nc1nc2ccccc2n1CCN1CCOCC1)c1cccc([N+](=O)[O-])c1`, the “activity change, negative = inhibition” value is -7.21% (inactive).

With `Cc1ccc(N(CC2=NCCN2)c2cccc(O)c2)cc1`, the “activity change, negative = inhibition” value was -22.8% (inactive).

In the case of `NCCCC(N)(C(=O)O)C(F)F` (stereo not given), the “activity change, negative = inhibition” value was -18.9% (inactive).

`Nc1nc2ccc(OC(F)(F)F)cc2s1`: the “activity change, negative = inhibition” value was -28.9% (inactive).

As for `Cc1oncc1C(=O)Nc1ccc(C(F)(F)F)cc1`, the “activity change, negative = inhibition” value is -19.7% (inactive).

For `CN1CCN(CCCN2c3ccccc3Sc3ccc(C(F)(F)F)cc32)CC1`, the Potency was 44.7 µM (active).

As to `N[C@@H]1CONC1=O`, the “activity change, negative = inhibition” value was -3.68% (inactive).

On to `Oc1ccc(C2CNCCc3c2cc(O)c(O)c3Cl)cc1` (stereo not given), for which the Potency was 44.7 µM (active).

Take `NC(N)=NC(=O)c1nc(Cl)c(N)nc1N`: the Potency is 50.1 µM (active).

For `CCC(C)N(C)C(=O)c1cc2ccccc2c(-c2ccccc2Cl)n1` (stereo not given), the “activity change, negative = inhibition” value was -17.1% (inactive).

With `OC(CCN1CCCCC1)(c1ccccc1)C1CC2C=CC1C2` (stereo not given), the “activity change, negative = inhibition” value was -27.6% (inactive).

As for `C[C@]12CCC(=O)C=C1CC[C@@H]1[C@@H]2[C@@H](O)C[C@@]2(C)[C@H]1CC[C@]2(O)C(=O)CO`, the “activity change, negative = inhibition” value is -8.56% (inactive).

Consider `CCOC(=O)N1CCC(=C2c3ccc(Cl)cc3CCc3cccnc32)CC1`, for which the “activity change, negative = inhibition” value was -0.0915% (inactive).

`OC(CN1CCC(Cc2ccc(F)cc2)CC1)c1ccc(Cl)cc1` (stereo not given): the “activity change, negative = inhibition” value was -13.6% (inactive).

As for `CC(C[N+](C)(C)C)OC(N)=O` (stereo not given), the “activity change, negative = inhibition” value was -13.9% (inactive).

`CCOC(=O)C1=C[C@]2(CC)CCCN3CCc4c(n1c1ccccc41)[C@@H]32`: the “activity change, negative = inhibition” value is -19% (inactive).

Take `c1ccc([C@H]2CN3CCSC3=N2)cc1`: the “activity change, negative = inhibition” value was -20.2% (inactive).

Take `O=c1n(CCCN2CCN(c3cccc(Cl)c3)CC2)nc2ccccn12`: the Potency was 79.4 µM (active).

As for `Cc1[nH]c(=O)c(C#N)cc1-c1ccc2nccn2c1`, the Potency is 50.1 µM (active).

As for `CC(C)(C)NCC(O)c1ccc(O)c(CO)c1` (stereo not given), the “activity change, negative = inhibition” value is -17.8% (inactive).

As for `Nc1ccc(S(=O)(=O)Nc2ccnn2-c2ccccc2)cc1`, the “activity change, negative = inhibition” value was -13.8% (inactive).

`Clc1cccc(Cl)c1NC1=NCCN1`: the “activity change, negative = inhibition” value was -14.1% (inactive).

On to `CS(=O)(=O)c1cccc(CNc2nc(Nc3ccc4c(c3)CCC(=O)N4)ncc2C(F)(F)F)c1`, for which the Potency was 56.2 µM (active).

As to `C1COC(NC(C2CC2)C2CC2)=N1`, the “activity change, negative = inhibition” value was -15.2% (inactive).

With `O=C1CCC(N2C(=O)c3ccccc3C2=O)C(=O)N1` (stereo not given), the “activity change, negative = inhibition” value is -12.7% (inactive).

Take `O=C1CCc2cc(OCCCCc3nnnn3C3CCCCC3)ccc2N1`: the “activity change, negative = inhibition” value is -18.2% (inactive).

Regarding `CC(C)NCC(O)COc1ccc(COCCOC(C)C)cc1` (stereo not given), the “activity change, negative = inhibition” value is -13.1% (inactive).

As for `Cn1cnc([N+](=O)[O-])c1Sc1ncnc2nc[nH]c12`, the “activity change, negative = inhibition” value is -26% (inactive).

For `O=c1[nH]cnc2[nH]ncc12`, the “activity change, negative = inhibition” value was -18.9% (inactive).

Regarding `Cc1cnc(NC(=O)C2=C(O)c3ccccc3S(=O)(=O)N2C)s1`, the “activity change, negative = inhibition” value is -25.2% (inactive).
